The text below walks through data of PubChem BioAssay (Tox21).

SMILES strings stand for the structures. The source made the active and inactive calls. Where a call stands in place of a potency, no number is given. Unless noted, the call rests on the fitted dose curve.

Chain of KiSS-1 receptor (Homo sapiens) (Q969F8 whole entry, looked up): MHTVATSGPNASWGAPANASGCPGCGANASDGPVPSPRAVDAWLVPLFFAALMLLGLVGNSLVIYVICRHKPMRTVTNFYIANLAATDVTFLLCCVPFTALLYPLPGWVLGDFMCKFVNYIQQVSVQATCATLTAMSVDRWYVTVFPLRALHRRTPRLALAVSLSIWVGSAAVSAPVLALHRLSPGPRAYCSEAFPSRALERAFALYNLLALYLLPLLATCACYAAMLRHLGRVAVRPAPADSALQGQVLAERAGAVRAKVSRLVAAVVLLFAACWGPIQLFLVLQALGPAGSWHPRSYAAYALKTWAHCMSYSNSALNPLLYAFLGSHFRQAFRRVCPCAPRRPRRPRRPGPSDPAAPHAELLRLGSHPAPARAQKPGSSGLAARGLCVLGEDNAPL

One assay concerns the target KiSS-1 receptor (Homo sapiens) (UniProt Q969F8). As to the kind of experiment: Human kisspeptin (KISS1R) small molecule agonists, calcium flux assay in KISS1R-HEK293 cells (AID 1920064; active means well fitted activation curve with a large enough effect in the repeat runs). The conditions noted are these: KISS1R-HEK293, calcium flux fluorescence, agonist; series mostly up to 76.8 µM. The procedure, abridged: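 Concentration-response testing used 15 concentrations in triplicate on human KISS1R-expressing HEK293 cells. Calcium-dependent fluorescence (Ex/Em 480/540) was followed kinetically for 3 min after compound transfer.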
A general note: A change in cytosolic calcium serves as a functional read-out for many receptors and channels.
`CN(CCCN1c2ccccc2CCc2ccccc21)CC(=O)c1ccc(Cl)cc1`: the Potency result was “inactive”.

Take `Oc1ccc(C2(c3ccc(O)cc3)CC3CC2C2CCCC32)cc1` (stereo not given): the Potency entry is “inactive”.

Take `CC(CO)(CO)CO`: the Potency entry was “inactive”.

For `CC(C)(C)c1ccc(C(=O)O)cc1`, the Potency result was “inactive”.

In the case of `C/C=C1\[C@H]2C=C(C)C[C@]1(N)c1ccc(=O)[nH]c1C2`, the Potency result is “inactive”.

As to `CCN1/C(=C/C=C/c2sc3ccccc3[n+]2CC)Sc2ccccc21`, the activation was -1.63% [at 15.8 µM] (inactive).

On to `CCCC(=O)OC`, for which the Potency entry was “inactive”.

For `C/C=C/C=C/CO`, the Potency entry was “inactive”.

As to `OCCOCC#CCOCCO`, the Potency entry is “inactive”.

As for `CN(C)CCCN1c2ccccc2Sc2ccc(Cl)cc21`, the Potency result is “inactive”.

In the case of `Cc1ccc(O)c2ncccc12`, the Potency entry was “inactive”.

For `CCCCN1C(=O)[C@@H]([C@H](O)C2CCCCC2)NC(=O)C12CCN(Cc1ccc(Oc3ccc(C(=O)O)cc3)cc1)CC2`, the Potency entry was “inactive”.

Consider `O=C(O)Cc1ccc(Cl)cc1Cl`, for which the Potency result was “inactive”.

As to `CC(=O)OC(C)OC(C)=O`, the Potency result is “inactive”.

With `CCN(CC)CCOC(=O)C(c1ccccc1)C1CCCCC1` (stereo not given), the Potency entry was “inactive”.

Take `CC1=CC(=C(c2ccc(N)cc2)c2ccc(N)cc2)C=CC1=N`: the activation is 0.102% [at 6.97 µM] (inactive).

Consider `CC(=O)OCC(C)OC(C)=O` (stereo not given), for which the Potency entry is “inactive”.

For `O=[N+]([O-])c1cccc(C(F)(F)F)c1`, the Potency result is “inactive”.

With `CC1(C)[C@@H](O)CC[C@]2(C)[C@H]3C(=O)C=C4[C@@H]5C[C@@](C)(C(=O)O)CC[C@]5(C)CC[C@@]4(C)[C@]3(C)CC[C@@H]12`, the Potency entry was “inactive”.

For the molecule `O=C(/C=C/c1ccccc1)OCCc1ccccc1`, the Potency entry is “inactive”.

Regarding `CCOC(=O)CC(=O)C(=O)OCC`, the Potency entry is “inactive”.

`O=C(O)Cc1cc(I)c(Oc2ccc(O)c(I)c2)c(I)c1`: the Potency entry was “inactive”.

As for `CC(C)C(O)(c1ccc(OC(F)(F)F)cc1)c1cncnc1` (stereo not given), the Potency entry is “inactive”.

As to `O=Cc1ccc(O)c(O)c1O`, the Potency result is “inactive”.

Consider `C=CCCCCCCC=C`, for which the Potency result is “inactive”.

For `CC/C=C1/OC(=O)c2ccccc21`, the Potency entry is “inactive”.

With `Cc1cccc(Nc2ccccc2)c1`, the Potency result was “inactive”.

For `Cc1ccc([N+](=O)[O-])c(N)c1`, the Potency entry was “inactive”.

As to `CC(=O)[O][Al]`, the Potency result is “inactive”.

For the molecule `c1ccc2c(c1)ccc1c3ccccc3ccc21`, the Potency entry is “inactive”.

Take `O=C1CCc2ccc(OCCCCN3CCN(c4cccc(Cl)c4Cl)CC3)cc2N1`: the Potency entry was “inactive”.

On to `CCc1ccc2c(c1)C(=O)c1ccccc1C2=O`, for which the Potency result is “inactive”.

Turning to `CC(C)(C)c1cc(CO)cc(C(C)(C)C)c1O`, the Potency entry was “inactive”.

In the case of `CCCCOC(=O)CO`, the Potency result is “inactive”.

On to `CCCCCCOC(=O)c1ccccc1`, for which the Potency result was “inactive”.

As to `CC(C)c1ccccc1`, the Potency entry is “inactive”.

With `CCN(Cc1cccc(S(=O)(=O)O)c1)c1ccc(C(=C2C=CC(=[N+](CC)Cc3cccc(S(=O)(=O)[O-])c3)C=C2)c2ccccc2)cc1`, the Potency entry was “inactive”.

Turning to `On1ccccc1=S`, the Potency result is “inactive”.

Turning to `N#CCCCC(C#N)CCC#N` (stereo not given), the Potency entry is “inactive”.

As to `O=C(c1ccccc1)C1CCCCC1`, the Potency entry is “inactive”.

Tested on in the next assay: not listed separately
Description: G protein-coupled receptor (GPCR) small molecule agonists, calcium flux assay: HEK293 wild type cell line counter screen (AID 1920065). The conditions noted are these: HEK293 WT calcium flux, fluorescence, agonist mode; series mostly up to 57.6 µM. Put shortly:
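Fluorescence intensity signals activation. After overnight (18 h) culture and a 1 h calcium dye load at 37 C, compounds are added by pin tool and the plate read at 480/540 nm for 3 min in 1 s steps.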
Consider `CN(CCCN1c2ccccc2CCc2ccccc21)CC(=O)c1ccc(Cl)cc1`, for which the Potency entry is “inactive”.

Turning to `Oc1ccc(C2(c3ccc(O)cc3)CC3CC2C2CCCC32)cc1` (stereo not given), the Potency entry is “inactive”.

Regarding `CC(CO)(CO)CO`, the Potency result is “inactive”.

As for `CC(C)(C)c1ccc(C(=O)O)cc1`, the Potency entry is “inactive”.

On to `C/C=C1\[C@H]2C=C(C)C[C@]1(N)c1ccc(=O)[nH]c1C2`, for which the Potency entry is “inactive”.

Regarding `CCN1/C(=C/C=C/c2sc3ccccc3[n+]2CC)Sc2ccccc21`, the activation was -0.0412% [at 11.8 µM] (inactive).

As for `CCCC(=O)OC`, the Potency entry is “inactive”.

As to `C/C=C/C=C/CO`, the Potency entry is “inactive”.

For the molecule `OCCOCC#CCOCCO`, the Potency entry was “inactive”.

As for `CN(C)CCCN1c2ccccc2Sc2ccc(Cl)cc21`, the Potency result was “inactive”.

For the molecule `Cc1ccc(O)c2ncccc12`, the Potency entry is “inactive”.

For the molecule `CCCCN1C(=O)[C@@H]([C@H](O)C2CCCCC2)NC(=O)C12CCN(Cc1ccc(Oc3ccc(C(=O)O)cc3)cc1)CC2`, the Potency entry is “inactive”.

Consider `O=C(O)Cc1ccc(Cl)cc1Cl`, for which the Potency entry was “inactive”.

`CC(=O)OC(C)OC(C)=O`: the Potency entry is “inactive”.

As for `CCN(CC)CCOC(=O)C(c1ccccc1)C1CCCCC1` (stereo not given), the Potency entry was “inactive”.

In the case of `CC1=CC(=C(c2ccc(N)cc2)c2ccc(N)cc2)C=CC1=N`, the activation is -0.23% [at 5.23 µM] (inactive).

As to `CC(=O)OCC(C)OC(C)=O` (stereo not given), the Potency entry was “inactive”.

As to `O=[N+]([O-])c1cccc(C(F)(F)F)c1`, the Potency result is “inactive”.

In the case of `CC1(C)[C@@H](O)CC[C@]2(C)[C@H]3C(=O)C=C4[C@@H]5C[C@@](C)(C(=O)O)CC[C@]5(C)CC[C@@]4(C)[C@]3(C)CC[C@@H]12`, the Potency entry is “inactive”.

`O=C(/C=C/c1ccccc1)OCCc1ccccc1`: the Potency entry was “inactive”.

As to `CCOC(=O)CC(=O)C(=O)OCC`, the Potency entry was “inactive”.

In the case of `O=C(O)Cc1cc(I)c(Oc2ccc(O)c(I)c2)c(I)c1`, the Potency result was “inactive”.

`CC(C)C(O)(c1ccc(OC(F)(F)F)cc1)c1cncnc1` (stereo not given): the Potency result is “inactive”.

Turning to `O=Cc1ccc(O)c(O)c1O`, the Potency result is “inactive”.

As to `C=CCCCCCCC=C`, the Potency result is “inactive”.

Turning to `CC/C=C1/OC(=O)c2ccccc21`, the Potency entry was “inactive”.

With `Cc1cccc(Nc2ccccc2)c1`, the Potency result was “inactive”.

As for `Cc1ccc([N+](=O)[O-])c(N)c1`, the Potency result is “inactive”.

Regarding `CC(=O)[O][Al]`, the Potency entry was “inactive”.

Take `c1ccc2c(c1)ccc1c3ccccc3ccc21`: the Potency entry is “inactive”.

In the case of `O=C1CCc2ccc(OCCCCN3CCN(c4cccc(Cl)c4Cl)CC3)cc2N1`, the Potency result is “inactive”.

In the case of `CCc1ccc2c(c1)C(=O)c1ccccc1C2=O`, the Potency result is “inactive”.

As to `CC(C)(C)c1cc(CO)cc(C(C)(C)C)c1O`, the Potency entry is “inactive”.

On to `CCCCOC(=O)CO`, for which the Potency entry is “inactive”.

Turning to `CCCCCCOC(=O)c1ccccc1`, the Potency entry was “inactive”.

`CC(C)c1ccccc1`: the Potency entry is “inactive”.

For `CCN(Cc1cccc(S(=O)(=O)O)c1)c1ccc(C(=C2C=CC(=[N+](CC)Cc3cccc(S(=O)(=O)[O-])c3)C=C2)c2ccccc2)cc1`, the Potency entry was “inactive”.

With `On1ccccc1=S`, the Potency result is “inactive”.

Turning to `N#CCCCC(C#N)CCC#N` (stereo not given), the Potency entry was “inactive”.

Consider `O=C(c1ccccc1)C1CCCCC1`, for which the Potency result was “inactive”.
